In PubChem BioAssay (NCATS) one finds viability (% of control) and Potency data, which are given here for 24 compounds.

The structures appear in SMILES notation. Several values for one entry are separate records, joined by “and”; a condition that tells them apart may be missing. Equal values may be shown once. Records with an inconclusive call do not appear. Some structures have more than one record in an assay (separate samples or runs), and their calls can disagree. Activity calls are given as the source filed them. Unless noted, calls follow the shape of the dose curve; as a rule, active = well fitted curve in the direction sought with a large enough effect; inconclusive = small, poorly fitted or top-dose-only effect, or another doubt; inactive = no such curve, though single readings can be large; an effect the other way counts as inactive or inconclusive.

Test [1] is described as follows: High-throughput drug toxicity screening in the BPDCN cell line Cal-1 (AID 1224825; call rule not given here). Conditions: Cal-1 BPDCN cell viability, qHTS; at 45.8 µM (top of the series) unless noted. Summed up: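 Viability of the BPDCN line Cal-1 is measured as ATP-based luminescence (CellTiter-Glo) following 48 h incubation with compounds. Percent activity uses DMSO-treated wells as 100% and 9.2 uM bortezomib as 0%.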

The nature of test [2]: qHTS assay for measurement of the activity of small molecule inhibitors on Zika virus induced Caspase-3 activity in human iPSC derived neural progenitor cells (hNPCs) (AID 1224857). Also: nearly all actives have a fitted effect of over 65% in size. Also: potency is read from the fitted curve at half-maximal effect. An outline of the steps:
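After overnight (16–20 h) culture at 350 cells/well, hNPCs get compound, then ZIKV 2 FFU/cell one hour later. Six hours on, Caspase-Glo 3/7 is added and luminescence measured.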

A short description of test [3]: qHTS assay for measurement of the activity of small molecule inhibitors on Zika virus induced Caspase-3 activity in human astrocytoma cells (AID 1224859).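 Also: plate controls were ZIKV-infected untreated cells for no effect and uninfected cells for full effect.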 Summed up:
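Inhibition of Zika-induced caspase-3/7 activity: SNB-19 cells, 1 h compound pretreatment, ZIKV 2 FFU/cell for 6 h at 37 C, Caspase-Glo luminescence read-out.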

A short description of test [4]: qHTS Screen of the MIPE 4.0 Collection Against Ewings Sarcoma (RDES) (AID 1259252). Also: nearly all actives have a fitted effect of over 35% in size. Also: potency is read from the fitted curve at half-maximal effect. Summed up:
(§1)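 Here, cells in 5% FBS RPMI were exposed for two days (48 h) to compound dilutions added four hours after plating. ATP-based CellTiter-Glo luminescence measured viability, normalized to vehicle and no-cell blanks.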

Test [5] is described as follows: qHTS Screen of the MIPE 4.0 Collection Against Ewings Sarcoma (TC71) (AID 1259253). Also: nearly all actives have a fitted effect of over 40% in size. Also: potency is read from the fitted curve at half-maximal effect. Summed up:
as §1

Test [6] can be described thus: qHTS Screen of the MIPE 4.0 Collection Against Ewings Sarcoma (EW8) (AID 1259255). Also: nearly all actives have a fitted effect of over 35% in size. Also: potency is read from the fitted curve at half-maximal effect.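 As to viability: 100% = DMSO-treated cells and 0% = medium-only wells without cells.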 Summed up:
as §1

Test [7] is described as follows: qHTS Screen of the MIPE 4.0 Collection Against Ewings Sarcoma (TC32) (AID 1259256). Also: nearly all actives have a fitted effect of over 45% in size. Also: potency is read from the fitted curve at half-maximal effect. Summed up: as §1
Test [8] is described as follows: qHTS assay to identify small molecule inhibitors of chordoma cells - UCH-1 (AID 1259355). Also: nearly all actives have a fitted effect of over 55% in size. Also: potency is read from the fitted curve at half-maximal effect. Summed up:
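A 48hr growth-inhibition format: each drug tested at 15 concentrations together with added auranofin, camptothecin, doxorubicin, rubitecan and topotecan, with cell viability quantified as CellTiter-Glo luminescence.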

Test [9] is described as follows: qHTS assay to identify small molecule inhibitors of chordoma cells - UCH-2 (AID 1259356). Also: % is scaled to controls: 0 for no effect and ±100 for the full control effect.
Test [10] is described as follows: Identifying Small Molecule Inhibitors of Pancreatic Cancer Stem Cells (A2780, Spheroid) (AID 1259357).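 Also: spheroids pre-formed over 14 days in stem cell medium on hydrogel; compound exposure lasted 48 h before the ATP luminescence read.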 Conditions: Potency: A2780 spheroid viability. An outline of the steps:
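Luminescent ATP readout (CellTiter-Glo) quantifies surviving cells after a 48 h drug incubation. Normalization uses DMSO wells as no inhibition and media-only wells as full inhibition; bortezomib served as positive control.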

On to `CO[C@@H]1[C@@H](OC(N)=O)[C@@H](O)[C@H](Oc2ccc3c(O)c(NC(=O)c4ccc(O)c(CC=C(C)C)c4)c(=O)oc3c2C)OC1(C)C`, for which the viability (% of control) in [1] turned out to be 44%. For the same compound, the Potency result in test [2], in test [3], in [8] and in [9] was “inactive” each time. For the same compound, the Potency in [4] was 5.9 µM (active); in [5], 4.69 µM (active); in [6], 2.09 µM (active); in test [7], 5.9 µM (active).
For the compound `O=P(O)(O)C(O)(Cc1cccnc1)P(=O)(O)O`, the viability (% of control) in test [1] amounted to 125%. In addition, the Potency result in [2], in [3], in test [4], in [5], in test [6] and in test [7] was “inactive” in each case. The Potency entry in test [8] and in test [9] was “inactive” each time.
In the case of `CNS(=O)(=O)Cc1ccc2[nH]cc(CCN(C)C)c2c1`, the viability (% of control) in test [1] worked out at 117%. Moreover, the Potency result in test [2], in test [3], in [4], in test [5], in test [6] and in test [7] was “inactive” throughout. The Potency entry in test [8] and in [9] was “inactive” each time.
`COc1cc([C@@H]2c3cc4c(cc3[C@H](O)[C@H]3COC(=O)[C@H]23)OCO4)cc(OC)c1OC`: the viability (% of control) in test [1] was 8.85%. Also, the Potency result in [2], in [3], in test [4], in test [5], in test [6] and in [9] was “inactive” in each case. In test [8], the Potency was 0.0079 µM (active).
Turning to `COc1cc2c(Nc3ccc(Br)cc3F)ncnc2cc1OCC1CCN(C)CC1`, the viability (% of control) in test [1] was 5.58%. In addition, the Potency result in test [2], in test [3] and in test [10] was “inactive” in each case. Besides, the Potency was 16.6 µM (active) in [4], 5.9 µM (active) in [5], 5.26 µM (active) in test [6] and 5.01 µM (active) in [8].
Regarding `CCOC(=O)[C@H](CCc1ccccc1)N[C@H]1CCc2ccccc2N(CC(=O)O)C1=O`, the viability (% of control) in [1] was found to be 22.3%. For the same compound, the Potency result in [2], in test [3], in test [8] and in [9] was “inactive” each time. The Potency in [4] was 23.5 µM (active); in test [5] it was 20.9 µM (active); in test [6], 23.5 µM (active); in [7], 23.5 µM (active).
Regarding `CCC(C)(C)c1ccc(CC(C)CN2C[C@@H](C)O[C@@H](C)C2)cc1` (some centres undefined), the viability (% of control) in test [1] came to 108%. Moreover, the Potency result in test [2], in test [3], in test [5], in test [6], in [7] and in test [8] was “inactive” throughout. In test [9], the Potency entry was “inactive”.
With `COc1cc2ncnc(Nc3cccc(Cl)c3)c2cc1OC`, in test [1], the viability (% of control) was found to be 39.5%. In addition, the Potency result in test [2] and in test [3] was “inactive” throughout. Further, the Potency is 4.18 µM (active) in test [5] and 16.6 µM (active) in test [7].
Regarding `N[C@@H](Cc1ccc(O)c(O)c1)C(=O)O`, the viability (% of control) in [1] worked out at 93.8%. For the same compound, the Potency entry in test [2], in [3], in [5], in test [6], in [7] and in test [9] was “inactive” in each case.
Consider `CCOC(=O)[C@H](CCc1ccccc1)N[C@H]1CS[C@H](c2cccs2)CN(CC(=O)O)C1=O`, for which the viability (% of control) in test [1] amounted to 14%. Besides, the Potency entry in test [2], in test [3], in [8] and in [9] was “inactive” each time. Also, the figures for the Potency in test [5], in [6] and in [7] were 5.9 µM (active), 5.9 µM (active) and 4.18 µM (active), respectively.
On to `COc1cc(NS(=O)(=O)c2ccc(N)cc2)nc(OC)n1`, for which, in test [1], the viability (% of control) was 104%. For the same compound, the Potency entry in test [2], in test [3], in test [5], in test [6], in [7] and in [8] was “inactive” throughout. The Potency entry in test [9] was “inactive”.
Consider `CC(=O)CC(c1ccccc1)c1c(O)c2ccccc2oc1=O` (centres undefined), for which, in test [1], the viability (% of control) is 60.3%. Besides, the Potency result in test [2] is “inactive and 23.5 µM (active)”. For the same compound, the Potency entry in test [3], in test [4], in test [6], in test [7], in [8] and in test [9] was “inactive” each time.
`Nc1nc(N)c2nc(CNc3ccc(C(=O)NC(CCC(=O)O)C(=O)O)cc3)cnc2n1` (centres undefined): the viability (% of control) in test [1] was 9.27%. Also, the Potency entry in [2], in test [3] and in test [8] was “inactive” throughout. Moreover, the Potency in test [4] was 0.0166 µM (active); in test [5], 0.0132 µM (active); in [7], 0.0332 µM (active).
With `NCCCC(O)(P(=O)(O)O)P(=O)(O)O`, the viability (% of control) in [1] amounted to 97.8%. Further, the Potency entry in test [2], in [3], in [5], in test [6], in test [7] and in [8] was “inactive” throughout. The Potency result in [9] is “inactive”.
Regarding `NNC(=O)c1ccncc1`, the viability (% of control) in test [1] stood at 99.3%. Also, the Potency result in test [3], in test [4], in [5], in [6] and in [7] was “inactive” in each case.
As to `N=C(N)c1ccc(OCCCCCOc2ccc(C(=N)N)cc2)cc1`, the viability (% of control) in test [1] amounted to 39.6%. For the same compound, the Potency entry in test [2], in [3], in test [8] and in test [9] was “inactive” each time. In addition, the Potency in [5] is 8.33 µM (active); in [6] it was 14.8 µM (active).
On to `O=c1oc2c(O)c(O)cc3c(=O)oc4c(O)c(O)cc1c4c23`, for which the viability (% of control) in test [1] was determined as 131%. Besides, the Potency result in test [2], in test [3], in test [5], in [6], in test [7] and in [8] was “inactive” each time. In addition, the Potency entry in test [9] is “inactive”.
For the compound `Cn1c(=O)c2c(ncn2CC(O)CO)n(C)c1=O` (centres undefined), the viability (% of control) in [1] was 100%. Besides, the Potency result in test [2], in test [3], in test [5], in [6], in [7] and in test [8] was “inactive” each time. The Potency result in test [9] is “inactive”.
In the case of `CC(C)Cn1cnc2c(N)nc3ccccc3c21`, in [1], the viability (% of control) was determined as 3.23%. Besides, the Potency entry in test [2], in test [3], in test [8] and in test [9] was “inactive” in each case. The Potency in [5] is 18.7 µM (active); in test [6], 7.43 µM (active); in test [7], 18.7 µM (active).
As to `CC1=NN(c2ccccc2)C(=O)C1`, the viability (% of control) in test [1] stood at 99.8%. Also, the Potency result in [2], in [3], in [5], in test [6], in [7] and in test [8] was “inactive” each time. The Potency result in test [9] was “inactive”.
As for `CCOCC(O)COc1ccc(NC(=O)CC[S+](C)C)cc1` (centres undefined), the viability (% of control) in [1] was 110%. In addition, the Potency entry in test [2], in test [3], in [5], in [6], in [7] and in test [8] was “inactive” each time. Moreover, the Potency result in [9] was “inactive”.
For the compound `CCCCc1oc2ccc(NS(C)(=O)=O)cc2c1C(=O)c1ccc(OCCCN(CCCC)CCCC)cc1`, the viability (% of control) in [1] was 4.81%. The Potency result in test [2] and in test [3] was “inactive” each time. For the same compound, the Potency in test [5] is 20.9 µM (active); in [6], 16.6 µM (active); in [7], 20.9 µM (active).
As for `CCn1cc(C(=O)O)c(=O)c2cc(F)c(N3CCNCC3)cc21`, the viability (% of control) in test [1] was 104%. The Potency result in test [2], in test [3], in [5], in [6], in [7] and in test [8] was “inactive” each time. Further, the Potency result in test [9] was “inactive”.
For the compound `CC1CC2C3CCC4=CC(=O)C=C[C@]4(C)[C@@]3(F)[C@@H](O)C[C@]2(C)[C@@]1(O)C(=O)CO` (some centres undefined), the viability (% of control) in [1] was 56.6%. The Potency entry in [2], in test [3], in test [5], in test [6] and in test [7] was “inactive” in each case.
